This note sets out measurements from PubChem BioAssay AID1224852 (National Center for Advancing Translational Sciences (NCATS), 2016).

Inconclusive results are not listed. Active and inactive are the calls of the source. The call rests on the fitted dose curve; in most records, active means well fitted curve in the direction sought with a large enough effect (not every such curve was filed as active); inconclusive means small, poorly fitted or top-dose-only effect, or effect the other way, or another doubt; inactive means no such curve, though single readings can be large or run the other way.

This experiment can be described thus: Cell viability assay for measurement of the protective activity of small molecules against cell death caused by Zika virus infection in human neural progenitor cells (hNPCs). The following applies: hNPC ZIKV-induced death protection, ATP luminescence, 72 h; series mostly up to 46.1 µM. The source says: National Center for Advancing Translational Sciences [NCATS] Johns Hopkins University School of Medicine Florida State University Assay Overview: Zika virus infection causes cell death in certain cell types including human neural progenitor cells (hNPCs), astrocytes, and astrocytoma cell line (SNB-19). This cell viability assay measures the ATP content (level) in human neural progenitor cells (hNPCs) using a luminescence readout that is proportional to viable cell numbers. Decrease in the luminescence signal after Zika virus infection indicates the cell death caused by Zika virus. Small molecule inhibitors […] the decreased luminescence signal after Zika virus infection, indicating the protective effect of that small molecule on the cell death caused by Zika virus infection. This observed protective effect of small molecules against Zika virus induced cell death may result from inhibition of virus replication or cellular response to the virus infection.
Assay Protocol Summary: The medium for hNPCs consists of DMEM/F12, N2 supplement (ThermoFisher, Cat.# 17502048), NEAA (ThermoFisher, Cat. # 11140050), 2 ug/ml heparin, 2 uM cyclopamine, and B27 (ThermoFisher, Cat. # 17504044). The ATP content assay kit (PerkinElmer, Cat.# 6016731) was used to determine cell viability. The reagent was reconstituted and prepared as described by the manufacturer. Cells were seeded in 384- or 1536-well assay plates and cultured at 37 C with 5% CO2 for 16 to 20 hours. The typical cell seeding density in the 1536-well plate assay is 350 cells/well in 3 ul medium for hNPCs in the tissue cultured treated/PDL coated plates. Compounds were added to cells and incubated for one hour before addition of ZIKV solution to cells (2 FFU/cell). After incubation at 37 C with 5% CO2 for 72 hours, the reagent mixture of the ATP content assay kit was added to each well, followed by incubation at room temperature for 10 minutes. The luminescence intensity of the assay plates was measured using a ViewLux plate reader (PerkinElmer). […] The percentage inhibitions of the decreased cell viability by small molecule inhibitors were then calculated.
For `O=S(=O)(CC1CS1)c1ccc(Oc2ccccc2)cc1` (stereo not drawn), the outcome was inactive.
Next, `CC(C)N[C@@H]1CCn2c(=O)[nH]c3cccc(c32)[C@@H]1O`: “inactive”; `O=C(Nc1ccc(Br)cc1)c1cc(Br)cc(Br)c1O`: “inactive”.
The entry for `S=C(SSC(=S)N1CCCCC1)N1CCCCC1` is “inactive”; for `COP(=S)(OC)SCN1C(=O)c2ccccc2C1=O` it is “inactive”; for `Cc1ccc([N+](=O)[O-])[c]2c1[O][Hg]2` it is “inactive”.
The entry for `O=C1C=CC[C@@H]2[C@H]3CCCN4CCC[C@@H](CN12)[C@@H]34` is “inactive”; for `O=c1c2ccccc2[se]n1-c1ccccc1` it is “inactive”.
Take `CC(=C(CCOC(=O)C(C)C)SSC(CCOC(=O)C(C)C)=C(C)N(C=O)Cc1cnc(C)nc1N)N(C=O)Cc1cnc(C)nc1N`: the call was inactive.
Regarding `COC1(CS(=O)c2ccccc2)CCN(CCc2c[nH]c3ccc(F)cc23)CC1` (stereo not drawn), the outcome was inactive.
Next, `CN1CC[C@@]2(C)c3cc(OC(=O)Nc4ccccc4)ccc3N(C)[C@@H]12`: “inactive”.
For `CC(C)[C@H]1C(=O)N[C@H](CO)Cc2c[nH]c3cccc(c23)N1C`, the compound was classed as inactive.
The entry for `CC(C)[N+](C)(CCC(C(N)=O)(c1ccccc1)c1ccccc1)C(C)C` is “inactive”.
The entry for `Oc1ccc([C@H]2CNCc3c2ccc(O)c3O)cc1O` is “inactive”.
Next, `CC[n+]1c(-c2ccccc2)c2cc(N)ccc2c2ccc(N)cc21`: “inactive”.
For the compound `CN1CC(=O)N2C(Cc3c([nH]c4ccccc34)[C@H]2c2ccc3c(c2)OCO3)C1=O` (stereo partly drawn), the compound was classed as inactive.
Regarding `CC(O)CN1CCN(CC(=O)[O-])CCN(CC(=O)[O-])CCN(CC(=O)[O-])CC1.[Gd+3]` (stereo not drawn), the call was inactive.
Regarding `COc1cccc2c1C(=O)c1c(O)c3c(c(O)c1C2=O)C[C@@](O)(C(=O)CO)CC3OC1CC(N2CCOC(OC)C2)C(O)C(C)O1` (stereo partly drawn), the compound was called inactive.
